Assay results taken from the OligoGym collection.

Target: KRT75
Assay: pooled miR-30 sensor sort-seq; sequence = guide strand
Conditions: shRNA
Further: reference of the scale not given here.

Sequence	sensor-assay potency score (higher = more potent)
TTGCAAGCTGGAACACTGCTTC	0.132
TTCCACAACATCCTGCATGTTC	0.126
TTTCACATGTGTAACAGACGGG	0.696
TTAATAGACACATTCCAGGGAG	0.363
ATAGGCAGCATCTACGTCCTTT	-0.0293
TTGACTCCAAACCTGTTGCTGG	-0.175

Target: KRT79
Assay: as above
Conditions: shRNA

Sequence	sensor-assay potency score (higher = more potent)
TTGCCAGTCACAGAAATGCTGA	-0.931
TTGAGCACCACAAACTCGTTCT	0.422
TTTGCCATGCAGATCCATCCGG	-0.203
TTCTCTGCAGCAGTGTGCTTGT	-0.0157
TTTGTGGAGTATGTTTGCCGAG	-0.673
TTGACCGTAGTGGTCTTCCGCA	-0.477
TCGCTCTCCAGAAGCTTGCGGT	-0.966
TTGCCATGCAGATCCATCCGGC	-0.416
ATTTGTGCTGAATCCACCCTTG	0.32
TTAACCTTCCCTCCCATCCTAC	-1.2
TTGATTTCATCCTCGTACTTGT	0.185
TTCATCCTCGTACTTGTTCTTG	-0.726

Target: KRT85
Assay: as above
Conditions: shRNA

Sequence	sensor-assay potency score (higher = more potent)
TTCTGGTAGAACTGCCACTTGG	-1.54
TTTATTGAAACACAGATCGAGA	-0.788
TTGCTCTCGCAGCAGCGCTGGT	-1.3
AACATCGTCATACTGAGCCTTG	-0.503
TCCCTCTGTAGGAACATCCAGA	-1.53
TAGAACGACAAACTCATTCTCT	0.106
TTGACTATGACCGAGGTGTCTG	-0.0564
TTGAAACACAGATCGAGACAAC	-0.784
TTCACTGAATAGCAAGACCTGT	-0.614
TATTTTGGAGCTAAGTAGGAGT	-0.047
TTCTTTAGAACGACAAACTCAT	0.238
ATCTTGACTATGACCGAGGTGT	-0.378

Target: KRT86
Assay: as above
Conditions: shRNA

Sequence	sensor-assay potency score (higher = more potent)
TGACAATGTCATCGTACTGTGC	-0.56
AATGTCATCGTACTGTGCCTTG	-0.754
TTGATCTCGGCAATGATGCAGT	-0.0305
TCGTACTGTGCCTTGATCTCGG	0.0587
ACGGGTGACAATGTCATCGTAC	-0.601
TCCAGCTCGGCCAACTTGCAGC	-1.89
TTGCTGTTGCTGGGGACGCTAC	-1.52
TAGTAGTGCCCACCACCACGTT	-1.34
TTATTGGAAACACAGAGTGAAA	-1.53
TTAGTTTTTCAGAAGCTCTTGA	0.521
